Screening results (PubChem)
TEAD-YAP inh – TEAD-YAP interaction inhibition; inhibition, % at 9.12 µM; HEK-TIYL cells, TEAD-Gal4/YAP UAS-luciferase luminescence; hit rate 1.4% among 640,000; in the data active = inhibition above about 32%;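 note: 0% = median of test compound wells and 100% = reference inhibitor wells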
MITF inh – inhibitors of human MITF. O75030. AlphaScreen MITF homodimerization, bead proximity signal. inhibition, % at 2.6 µM. hit rate 0.91% among 650,000. AID 1259374; in the data active = inhibition above about 50%;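 note: 0% = vehicle wells with protein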
GPR151 activ – human GPR151 activation; hit rate 1% among 650,000; Q8TDV0; activation, % at 11.2 µM; AID 1508602; PathHunter beta-arrestin GPR151 cells, luminescence; in the data active = activation above about 4.9%;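 note: 0% = median of compound wells and 100% = cells with positive control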
FBW7 activator – activators of human E3 ligase FBW7 | AlphaScreen FBW7–phospho-cyclin E peptide binding, activator screen | hit rate 0.13% among 650,000 | AID 1259310 | normalized activity (activation), % at 26.1 µM | Q969H0; in the data active = normalized activity above about 1.9%;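 note: purified mutant Fbw7 with reduced substrate affinity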
Target sequence (Q969H0 whole entry, looked up): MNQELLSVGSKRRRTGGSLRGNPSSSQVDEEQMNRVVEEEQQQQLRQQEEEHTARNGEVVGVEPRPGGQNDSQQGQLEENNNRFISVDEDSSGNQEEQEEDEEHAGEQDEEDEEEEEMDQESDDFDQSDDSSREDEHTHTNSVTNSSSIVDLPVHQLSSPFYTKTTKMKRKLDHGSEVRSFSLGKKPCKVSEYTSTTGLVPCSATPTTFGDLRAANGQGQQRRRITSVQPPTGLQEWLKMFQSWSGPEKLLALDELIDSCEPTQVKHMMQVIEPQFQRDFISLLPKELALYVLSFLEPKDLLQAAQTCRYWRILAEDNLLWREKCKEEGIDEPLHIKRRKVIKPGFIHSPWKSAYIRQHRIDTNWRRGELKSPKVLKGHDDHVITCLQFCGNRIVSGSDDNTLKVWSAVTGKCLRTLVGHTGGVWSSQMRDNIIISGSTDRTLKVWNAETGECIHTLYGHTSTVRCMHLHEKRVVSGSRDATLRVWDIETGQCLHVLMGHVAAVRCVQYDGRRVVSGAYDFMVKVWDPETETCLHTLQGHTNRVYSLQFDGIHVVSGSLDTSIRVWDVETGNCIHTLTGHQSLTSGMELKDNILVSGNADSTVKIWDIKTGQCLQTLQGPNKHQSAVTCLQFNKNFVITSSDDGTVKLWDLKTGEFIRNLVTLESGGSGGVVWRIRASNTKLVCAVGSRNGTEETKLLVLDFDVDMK
GPR151 conf act – human GPR151 activation, confirmation screen | shares compounds with GPR151 activ | 6,700 tested, under 10 active | activation, % at 11.2 µM | AID 1508609 | GPR151 PathHunter beta-arrestin cells, luminescence, 90 min; % of EA-reagent control over plate median;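 active = mean percent activation across replicates above the confirmation screen cutoff of 4.91%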
GPR119 counter – counter-screen for GPR151 activators: effect on human GPR119; hit rate 0.3% among 6,700; GPR119 PathHunter beta-arrestin cells, luminescence, 90 min; 0 = compound-well median, 100 = enzyme-acceptor control; activation, % at 11.2 µM; shares compounds with GPR151 activ;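 active = mean percent activation in the counterscreen above 29.09%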;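 note: counterscreen on off-target GPR119 to flag nonselective hits from the GPR151 activator screen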
* = called active by the depositor; · = no result shown; ! = not active in a repeat. Compounds with a hit are over-represented: about 3.5% of the library has one in this group of screens.

SMILES	TEAD-YAP inh	MITF inh	GPR151 activ	FBW7 activator	GPR151 conf act	GPR119 counter
CCCCCCC(=O)N/N=C/c1ccc([N+](=O)[O-])cc1	9	13	-1	0	·	·
COc1cc(OC)nc(-c2cccc(NC(=O)CCl)c2)n1	-1	6	-2	0	·	·
C/C(=N\NC(=O)CN1CCCCC1)c1ccc(C(C)(C)C)cc1	-2	1	0	0	·	·
C/C(O)=C\c1nc2ccccc2[nH]c1=O	7	12	6.9*	0	0	13
O=S(=O)(CCOc1nc2cc(Cl)ccc2cc1CNC1CCOC1)c1ccccc1 (stereo not drawn)	1	14	6.8*	0	0	12
CN(C)c1ccc(-c2cnc3c(n2)[nH]c(=O)n3-c2ccccc2)cc1	-10	-1	6.0*	0	-1	-7
Oc1ccc(CCN=Cc2c(O)[nH]c3ccccc23)cc1	3	-10	1	0	·	·
COc1ccccc1N(CC(=O)Nc1ccccc1C(=O)NCC(C)C)S(C)(=O)=O	7	3	13*	0	-1	-7
O=C(Cn1cnc2sc3c(c2c1=O)CCCC3)NCCC(=O)N1CCN(c2ccccc2)CC1	7	10	-2	0	·	·
O=c1c(Oc2ccc(F)cc2)coc2cc(O)cc(O)c12	-3	-5	-1	0	·	·
CCCOc1ccc(C(=O)Nc2nnc(C)s2)cc1	-35	-21	-1	0	·	·
CC1Cc2cc(S(=O)(=O)CCC(=O)Nc3ccccc3Cl)ccc2N1C(=O)C1CC1 (stereo not drawn)	14	2	5.2*	0	0	1
COc1ccc(CN2CCN(c3ccccn3)CC2)c(OC)c1OC	1	41	1	0	·	·
Cc1nnc(SCc2cc(=O)n3[nH]cnc3n2)s1	11	14	5.7*	0	-1	-5
Cc1ccc(-c2nnc(NC(=O)c3cccc(F)c3)o2)cc1C	-2	-9	-1	0	·	·
O=C(c1cccc(F)c1)N1CCN(Cc2cccc(Br)c2)CC1	11	50	0	0	·	·
COc1cccc(C2CC(=O)Nc3c2ccc(C)c3C)c1OC (stereo not drawn)	15	16	1	1	·	·
c1ccc(CN2CCC(N3CCN(C4CCCC4)CC3)CC2)cc1	11	31	5.1*	0	0	6
CCOc1ccc(-n2nc(C(=O)Nc3ccc(OC)c(OC)c3)c3ccccc3c2=O)cc1	-6	12	5.6*	1	-1	9
O=C(c1ccc(-c2ccccc2)cc1)N1CCN(Cc2ccncc2)CC1	-34	7	2	0	·	·
COc1cc2nc(CN3CCCCCCC3)[nH]c(=O)c2cc1OC	-1	8	0	0	·	·
COc1ccc(C2C(C(N)=O)=C(C)Nc3ncnn32)cc1OC (stereo not drawn)	-3	3	5.1*	0	1	10
CNc1cc(Nc2cccc(C(F)(F)F)c2)ncn1	-18	-1	2	0	·	·
COc1ccc(OC)c(C2C(C#N)=C(N)Oc3c2c(=O)[nH]c2ccccc32)c1 (stereo not drawn)	-5	1	0	0	·	·
O=C(CNC(=S)N(Cc1cccs1)C1CCCCC1)NC1CCCC1	7	2	6.2*	0	-1	4
SMILES	TEAD-YAP inh	MITF inh	GPR151 activ	FBW7 activator	GPR151 conf act	GPR119 counter
COCCNC(=O)c1cc2c(n(-c3ccc(C)cc3)c1=O)CC(C)(C)CC2=O	-9	-2	-1	0	·	·
O=C1c2ccccc2C(=O)N1CCCCN(C(=O)c1ccc([N+](=O)[O-])cc1)c1ccc(Cl)cc1	-10	1	-2	0	·	·
Nc1cccc(C(=O)N/N=C/c2ccc(Br)cc2)c1	-31	5	0	0	·	·
Cc1nc2nc(NCc3ccccc3F)[nH]n2c(=O)c1C	3	-7	5.0*	0	0	0
Cc1cc(/C=C2\C(=O)NC(=S)N(c3ccc(F)cc3)C2=O)c(C)n1C1CC1	-5	7	5.3*	0	-1	-3
CC(NCc1cc(Br)ccc1OCC(N)=O)C12CC3CC(CC(C3)C1)C2 (stereo not drawn)	24	2	7.6*	0	-1	-18
CCN1CCC(Oc2ccc(-c3ccc(C#N)cc3)cc2)CC1	-15	3	4	0	·	·
O=S(=O)(NCCSc1nnnn1-c1ccccc1)c1ccccc1	-3	-1	8.7*	0	0	13
COc1ccc(C(=O)Nc2nc3c(s2)CN(Cc2ccccc2)CC3)cc1OC	1	3	2	0	·	·
Cc1ccc(NC(=O)C2C3C=CC4(O3)C2C(=O)N(C2CCCCC2)C4C(=O)NC2CCCCC2)cc1 (stereo not drawn)	11	25	0	0	·	·
O=C(CC1(C(F)(F)F)NCCO1)c1cccs1 (stereo not drawn)	-50	-1	0	0	·	·
CCn1c(C2COc3ccccc3O2)nc2ccc(-c3ccncc3)cc21 (stereo not drawn)	-15	24	-1	0	·	·
O=C(O)c1ccc(N2C(=O)/C(=C\c3ccco3)SC2=S)cc1O	-8	38	0	0	·	·
O=C(O)CN1CCOCCOCCN(CC(=O)O)CCOCCOCC1	3	3	5.9*	0	0	-3
COc1cc(/C=C2\SC(=S)NC2=O)ccc1OS(=O)(=O)c1ccccc1	18	11	7.9*	0	0	6
COCCOC(=O)c1[nH]c2c(c1C)C(=O)C(C(=O)OC)C(C)C2 (stereo not drawn)	-10	-15	-1	0	·	·
Cn1c(=NC(=O)c2cc(=O)c3ccccc3o2)sc2cccc(F)c21	-21	-12	0	1	·	·
Cc1nnc2c(N3CCN(c4ccccn4)CC3)nc3ccccc3n12	1	-6	6.2*	0	0	-2
CCOc1ccc(/C(O)=C2/C(=O)C(=O)N(CCN(CC)CC)C2c2ccc(OC)c(OC)c2)cc1C (stereo not drawn)	-10	0	6.6*	0	0	-5
O=C(Nc1ccccc1N(C(=O)C1CC1)S(=O)(=O)c1cccs1)C1CC1	3	3	5.0*	0	0	15
CCN(CC)S(=O)(=O)c1ccc(C)c(NC(=O)c2cc(F)c(F)c(F)c2F)c1	29	-8	-3	0	·	·
COCCNCCCCOc1ccc(C)cc1[N+](=O)[O-]	-3	17	-1	0	·	·
COc1ccccc1/C=C/C(=O)OCC(=O)NC(=O)NC12CC3CC(CC(C3)C1)C2	1	16	5.5*	0	1	4
Oc1ccc(CCNc2nc(NC3CCN(Cc4ccccc4)CC3)nc3c2ncn3-c2ccsc2)cc1	25	2	5.6*	0	0	9
O=C1C=C(Nc2cccc(Br)c2)c2ccccc2C1=O	-4	9	0	0	·	·
COc1cc2nc(NCCCOC(C)C)n3nc(-c4cccnc4)nc3c2cc1OC	10	1	5.2*	0	0	-9
CC(C)(C)c1csc2ncc(C(=O)NCc3cccs3)c(=O)n12	-1	1	5.2*	0	0	-1
